Laboratory results from PubChem BioAssay (NCI).
About 83,000 compounds went through this panel and 20% of them were active in at least one assay; those are over-represented in the sample as a whole.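 Compound tested at a single concentration for 48 hours in 96-well plates; a percent growth value below 10 was scored as active.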 A number with no mark means an inactive call. The source made the active and inactive calls.

Tests used:
Experiment in all cases: NCI-60 one-dose screen, 48 h (100 = growth as untreated, 0 = no growth, -100 = all killed)
Details in all cases: 10 µM
T-47D breast = test system: T-47D breast
BT-549 breast = test system: BT-549 breast
SW-620 colon = test system: SW-620 colon
MCF7 breast = test system: MCF7 breast
HCC-2998 colon = test system: HCC-2998 colon
KM12 colon = test system: KM12 colon
MDA-MB-435 melanoma = test system: MDA-MB-435 melanoma
HCT-116 colon = test system: HCT-116 colon

Structure (SMILES)	growth (T-47D breast)	growth (BT-549 breast)	growth (SW-620 colon)	growth (MCF7 breast)	growth (HCC-2998 colon)	growth (KM12 colon)	growth (MDA-MB-435 melanoma)	growth (HCT-116 colon)
O=c1[nH]c(=O)n(C2C[C@H](O)[C@@H](CO)O2)cc1C(F)(F)F (stereo partly specified)	95.3%	105%	114%	102%	108%	115%		
Nc1ncc(-c2cnn(C3CCNCC3)c2)cc1-c1nc2ccccc2o1	-4.42% (active)		-60.4% (active)	11.6%	14.2%	-81.3% (active)	-55.5% (active)	-2.99% (active)
Cc1ccc(NCCNCC(C)(C)O)c2c(=O)c3ccc(Cl)cc3sc12	27.4%		-80.1% (active)	-73.2% (active)	-52.8% (active)	8.21% (active)	-84.5% (active)	-61.6% (active)
CN(C)CCCOc1ccc(OCCCN(C)C)c2c1C(=O)c1ccccc1C2=O	-5.61% (active)		3.12% (active)	8.41% (active)	16.7%	6.87% (active)	3.12% (active)	8.36% (active)
CCN(CC)CCOc1cccc2c1C(=O)c1cccc(OCCN(CC)CC)c1C2=O	92.2%		20.8%	9.16% (active)	54.7%	33.9%	32.5%	7.44% (active)
CSc1nc2c(c(=O)n1C)CN(Cc1ccccc1)C(=O)CN2	95%		95.7%	89.6%	85.4%	85.7%	60%	92.6%
c1ccc(CCCCc2ccc3ccccc3n2)cc1		102%	102%	108%	92.9%	106%	108%	
CCN(CC)CCNc1ccc(C)c2sc3cc(Cl)ccc3c(=O)c12	33.1%		2.58% (active)	19.8%	23.3%	32.2%	-44.8% (active)	11.4%
O=C(CCCCC(=O)Oc1c(Cl)cc(Cl)cc1[N+](=O)[O-])Oc1c(Cl)cc(Cl)cc1[N+](=O)[O-]	102%		112%	86.3%	103%	99.7%	103%	101%
IC(I)I		103%	102%	100%	98%	104%		106%
Cc1ccc(C(C)C)c(O)c1NC(=O)OC(C)C		96.1%	103%	92.7%	89.5%	100%	106%	91.9%
COc1ccccc1N1CCCSC1=Nc1ccccc1	107%		103%	98.6%	108%	91.7%	103%	79.2%
N#CCc1csc(Cc2ccccc2)n1	103%		103%	90.1%	104%	101%	111%	106%
CN(C)CCOc1ccccc1NC1=C(Cl)C(=O)C(Nc2ccccc2OCCN(C)C)=C(Cl)C1=O	-37.6% (active)		-50% (active)	-53.9% (active)	101%	93.6%	86.4%	-75.3% (active)
CC(=O)OC/C=C(/C)C[P+](c1ccccc1)(c1ccccc1)c1ccccc1	14.4%		53.6%	33.3%	80.4%	33.3%	53.3%	26%
COc1ccc(N(C)c2ncnc3occ(C)c23)cc1	67.1%		33.9%	9.66% (active)	7.26% (active)	-33.2% (active)	7.12% (active)	-11.9% (active)
COc1ccc(/C=c2\sc3n(c2=O)C(c2cc(OC)c(OC)c(OC)c2)C=C(c2ccc(OC)c(OC)c2)N=3)cc1OC (stereo unspecified)		88.5%	109%	86.2%	106%	95.8%	86.1%	
O=C(CCl)Oc1ccc(OC(=O)CCl)cc1		46.9%	89.8%	77.9%	109%	83.7%	85.3%	94.5%
O=C1c2ccccc2C(=O)c2c1ccc(C(Br)Br)c2Cl	22.7%		-23.4% (active)	2.06% (active)	87.4%	47.5%	60%	-62.7% (active)
CCN(CC)CCCC(Nc1c2ccc(Cl)cc2nc2ccc(OC)cc12)c1ccc(F)cc1 (stereo unspecified)		81.5%	-53.9% (active)	-62.9% (active)	-85% (active)	14.7%	-86.9% (active)	-41% (active)
Cc1cc(SCc2ccccc2)nc(N)n1		89.3%	105%	93.8%	108%	115%	99.2%	102%
COc1nc2c(c(=O)n1C)CN(c1ccccc1)C(=O)C(C)N2 (stereo unspecified)	95.5%		99.9%	94.5%	94.5%	105%		95.4%
O=C1c2ccccc2C(=O)c2c1ccc(C(Br)Br)c2[N+](=O)[O-]	-36.2% (active)		-23.6% (active)	-40% (active)	82%	49.9%		-63.9% (active)

Structure (SMILES)	growth (T-47D breast)	growth (BT-549 breast)	growth (SW-620 colon)	growth (MCF7 breast)	growth (HCC-2998 colon)	growth (KM12 colon)	growth (MDA-MB-435 melanoma)	growth (HCT-116 colon)
CN(C)CCN(Cc1ccccc1)c1ccc2ccccc2n1	86.3%		91.8%	86.7%	97.5%	101%		90.4%
N#Cc1cnn(C(=O)c2nn(-c3ccc(Cl)cc3)cc2O)c1N	3.29% (active)		38%	10.9%	11.9%	19.1%	19.1%	
Cc1ccc(C2NC(=S)N3C(c4ccc(C)cc4)NC(=S)N23)cc1 (stereo unspecified)	47.3%		29.2%	10.5%	47%	8.36% (active)		1.28% (active)
CCOS(=O)(=O)c1c(C(C)C)cc(C(C)C)cc1C(C)C	115%		98.3%	91.4%	99.1%	104%	99.1%	104%
Cc1ccc(S(=O)(=O)N(C)CCCCCC(=O)O)cc1	95.7%		109%	89.5%	105%	95.3%		100%
Nc1nc(-c2ccc(Cl)cc2)cc(-c2cc3ccccc3oc2=O)n1			97.2%	79.8%	126%	103%	104%	87.7%
O=[N+]([O-])c1cc(Cl)cc(Cl)c1O	93%		103%	104%	105%	98.9%	98.5%	93.5%
O=C1CC(=O)N(C(=O)c2nn(-c3ccc(Cl)cc3)cc2O)N1	23.4%		59.9%	39.9%	47.4%	46.5%	48.1%	
CCOC(=O)C1=CSC2=NC3=C(CCC/C3=C\c3cc(OC)c(OC)c(OC)c3)C(c3cc(OC)c(OC)c(OC)c3)N12 (stereo unspecified)	88.9%		44.9%	29.9%	75.1%	-21.8% (active)	21%	
C[n+]1c2ccccc2nc2ccccc21	1.26% (active)		11.2%	-19.4% (active)	50.6%	30.4%	-40.9% (active)	-15.5% (active)
Cc1ccc(-n2nnnc2N)c(C)c1	112%		96%	95.9%	95%	108%	102%	98.7%
COc1cc(C2CC(c3ccc4c(c3)OCO4)=NN2c2ccccc2)cc(OC)c1OC (stereo unspecified)		71.9%	89.4%	87.4%	83.2%	60.9%	30.7%	93.5%
CN(C)CCOc1cccc(NC2=C(Cl)C(=O)C(Nc3cccc(OCCN(C)C)c3)=C(Cl)C2=O)c1	-42.1% (active)		-54.9% (active)	-40.8% (active)	11.6%	34.4%	-68.6% (active)	
O=C(CC(CC(=O)c1ccccc1)c1ccccc1O)c1ccccc1	83%		96.7%	89.3%	105%	99.8%	99.1%	88.5%
C=CCSC(CC)(CC)C(=O)NC	102%		103%	94.6%	102%	104%	109%	94%
NNC(=O)Oc1c(Cl)cc(Cl)cc1[N+](=O)[O-]	98.5%		105%	87.9%	103%	106%	107%	102%
Clc1ccc(Cc2ccncc2)cc1		99.9%	105%	97.5%	95.6%	102%	112%	101%
S=C1N(c2ccccc2)CN(C2CCCCC2)CN1c1ccccc1	94.3%		104%	88.7%	102%	110%		102%
COc1cc2c(cc1OC)C(C(CCCCCC(CCC(C)C)C1NCCc3cc(OC)c(OC)cc31)CCC(C)C)NCC2 (stereo unspecified)	-85.2% (active)		-83.8% (active)	-92.7% (active)	-94.2% (active)	-97% (active)		-100% (active)
Cc1ccc(NC(=O)N2CCCCC2)cc1[N+](=O)[O-]	121%		73.3%	92.9%	103%	111%		94.7%
COc1ccc2nc3cc(Cl)ccc3c(NCCCNCCO)c2c1		5.74% (active)	-2.84% (active)	-18.6% (active)	-43.6% (active)	3.19% (active)	-69.1% (active)	-50.4% (active)
CCCC1(CN2c3ccccc3Sc3ccc(Cl)cc32)CCN(CC)C1 (stereo unspecified)			-94.7% (active)	-93.7% (active)	-49.5% (active)	-44.5% (active)	-94.7% (active)	
